The list is not random: actives were taken first. Their share in the collection is about 2.2%.
GC-A act: GC-A (human) enzyme activation; P16066; HEK293 GC-A cells, cGMP TR-FRET, EC30 ANP; 0% at EC30 ANP, 100% saturating ANP; activation, % at 10 µM; hit rate 0.14% among 370,000; AID 1671463; in the data active = activation above about 40%
PLC-gamma1 inh: inhibitors of human phospholipase C gamma1. purified PLC-gamma1, fluorogenic substrate, fluorescence. inhibition, % at 12.2 µM. hit rate 0.84% among 370,000. AID 720700; in the data active = inhibition above about 9.5%
Rce1 inh: inhibitors of yeast Ras-converting enzyme | calls only | AID 2563 | yeast membranes, quenched prenylated peptide cleavage fluorescence | Q03530 | hit rate 0.27% among 290,000;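 active = fall in fluorescence gain of 50% or more versus controls, with final raw signal at or below 3038400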;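 also: plate controls were neutral control wells for no effect and wells lacking membranes for full effect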
NPR2 activator: GC-B (human) receptor activation. P20594. activation, % at 10 µM. AID 1920062. HEK293-GC-B cells, CNP EC30, cGMP TR-FRET; 0% at EC30 CNP, 100% saturating CNP. hit rate 0.11% among 370,000;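 active = activation at 10 µM reaching about 35% in either raw or pattern-adjusted values, limit read from the data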
PfM18AAP inh: blocks P. falciparum M18 aspartyl aminopeptidase | inhibition, % at 7.35 µM | hit rate 1.2% among 290,000 | AID 1822 | recombinant PfM18AAP, H-Glu-NHMec fluorogenic cleavage;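 active = inhibition above the campaign mean inhibition over all tested compounds plus 3 SD, cut at about 28% in these data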;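 also: 0% = plate median of test compound wells and 100% = 2 mM ZnCl2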
PLC-beta3 inh: inhibitors of human phospholipase C beta3; Q01970; Purified PLC-beta3, fluorogenic substrate, fluorescence; inhibition, % at 12.2 µM; hit rate 0.18% among 370,000; AID 720704;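 also: 0% = median of compound wells on plate and 100% = full blocker control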
PLCgamma1 ctr: PLC-gamma1 inhibition, counter-screen for PLC-beta3 hits; shares compounds with PLC-gamma1 inh; purified PLC-gamma1, fluorogenic substrate, fluorescence; inhibition, % at 12.3 µM; hit rate 3.1% among 3,300; AID 743258; in the data active = inhibition above about 9.5%
PLCbeta3 conf: human PLC-beta3 inhibition, confirmation; shares compounds with PLC-gamma1 inh; purified PLC-beta3, fluorogenic substrate fluorescence; inhibition, % at 12.3 µM; hit rate 1% among 3,300
* marks the source's active call; other numbers are inactive results; i = inactive; x = no result shown. Rule as the data show it, unless noted: active = inhibition above about 11%; inactive = the rest.

SMILES | GC-A act | PLC-gamma1 inh | Rce1 inh | NPR2 activator | PfM18AAP inh | PLC-beta3 inh | PLCgamma1 ctr | PLCbeta3 conf
Cc1cc(C)nc(NCC(O)CNc2ccccc2C)n1 (stereo not drawn) | 2 | -1 | i | 0 | 1 | 7 | x | x
CC(=C/C(=O)O)/C(=C/c1ccccc1)C(=O)O | -1 | 10* | i | 0 | -5 | 0 | -4 | 1
Cc1cccc(C(=O)NNC(=O)C2CCN(C(=O)OC(C)(C)C)CC2)c1 | 0 | 9.8* | i | -2 | -1 | 2 | -9 | -4
O=c1[nH]c(C2CCN(S(=O)(=O)c3ccccc3)CC2)nc2c1nnn2Cc1ccc2c(c1)OCCO2 | 2 | 10* | i | -6 | -1 | -3 | -3 | -1
COc1cccc(C(=O)Nc2cccc3ccccc23)c1 | -2 | 15* | i | 6 | -2 | 3 | 3 | 2
COCCn1c(SCC(=O)OC(C)C)nnc1-c1ccccc1 | 2 | 12* | i | 6 | 7 | 8 | -3 | 0
O=C(OCc1ccccc1F)c1cc([N+](=O)[O-])ccc1N1CCOCC1 | 0 | 1 | i | 1 | x | -4 | x | x
COc1ccc(NC(=O)c2cc(-c3ccc(OC)c(OC)c3)on2)cc1OC | 4 | 10.0* | i | 4 | 0 | 10 | -155 | -194
COc1cccc(C(=O)NNS(=O)(=O)c2ccccc2)c1 | 2 | 12* | x | 4 | x | 3 | -5 | -2
Nc1[nH]c(C(=O)c2ccccc2)c(-c2cccc(C(F)(F)F)c2)c1C(=O)NCCc1c[nH]c2ccccc12 | -11 | -12 | x | -5 | x | -13 | x | x
COc1cccc(CNS(=O)(=O)c2ccccc2Br)c1 | 3 | 0 | x | -1 | x | 1 | x | x
CC(=O)NC(CCS(C)(=O)=O)C(=O)Nc1ccccc1C (stereo not drawn) | 3 | -1 | i | 7 | 0 | -1 | x | x
COc1ccc(NC(=O)c2cccc3c(Br)cccc23)cc1 | 5 | 1 | i | -2 | 4 | -9 | x | x
CCOC(=O)N1CCN(C(=O)c2ccc(CS(=O)Cc3ccccc3Cl)o2)CC1 (stereo not drawn) | 1 | 9.9* | i | -2 | -8 | -6 | -2 | 3
CN1CC=C(c2ccccc2)N(c2ccccc2)C1=O | 11 | 4 | x | 0 | x | 12* | -7 | -2
O=C(C1CCCCC1)N1CCC(c2nc3c(nnn3Cc3ccccc3Cl)c(=O)[nH]2)CC1 | 2 | 3 | x | 7 | x | -6 | x | x
Cc1ccc(NC(=O)CN(C)C(=O)c2ccc(S(=O)(=O)N(C)c3ccccc3)cc2)cc1 | -2 | 11* | i | -6 | -1 | -2 | -2 | 0
CC1=NN(c2ccc(Cl)cc2)C(=O)C1C(c1ccccc1O)c1c(C)[nH]n(-c2ccc(Cl)cc2)c1=O (stereo not drawn) | x | x | i | x | 8 | x | x | x
CCOc1cccc(C(=O)Nc2ccc(NC(=O)c3ccccc3)c(C)c2)c1 | -4 | 7 | i | 3 | -1 | 15* | -3 | 14*
CC(=C/C(=O)O)/C(=C\c1ccc(Br)o1)C(=O)O | 0 | 0 | i | 3 | -4 | -9 | x | x
CCn1c(SCc2ccc(OC)c(F)c2)nc2ccccc2c1=O | 4 | -1 | i | 4 | -2 | -8 | x | x
COc1ccc(C2C(C#N)=C(N)Nc3onc(C(C)(C)C)c32)c(OC)c1 (stereo not drawn) | -14 | 6 | i | -10 | 7 | 11* | -3 | -1
O=C(CC1CCCC1)N[C@@H](Cc1cccnc1)C(=O)N1CCC[C@H]1C(=O)NCCc1ccccc1Cl | -1 | 0 | x | 3 | x | 2 | x | x
CCOC(=O)Cc1nc(N2CCN(CCO)CC2)c2c(C)c(C(=O)OCC)sc2n1 | 5 | -1 | x | 4 | x | -10 | x | x
O=C(CCc1ccccc1)N[C@H]1/C(=N/O)CCC[C@]12C(=O)N(Cc1ccccc1)c1ccccc12 | -16 | 1 | x | -17 | x | -3 | x | x
SMILES | GC-A act | PLC-gamma1 inh | Rce1 inh | NPR2 activator | PfM18AAP inh | PLC-beta3 inh | PLCgamma1 ctr | PLCbeta3 conf
CCOC(=O)Cc1csc(NC(=S)NC(=O)CC(C)C)n1 | 1 | 1 | i | -4 | -5 | 2 | x | x
COC(=O)C1CN(Cc2ccccc2)CCS(=O)(=O)N1Cc1ccc(OC)cc1 (stereo not drawn) | -4 | 2 | x | -3 | x | 3 | x | x
COc1ccc(NC(=O)c2cccc3ccccc23)cc1 | -4 | 9.9* | x | 3 | -10 | -4 | -8 | -4
Cc1ccc(S(=O)(=O)N2CCCC2C(=O)NC2CCCCC2)cc1 (stereo not drawn) | -1 | 12* | i | 3 | -14 | 9 | -3 | -5
CC(C)CN(CC(C)C)C(=O)c1cn(C(C)c2ccccc2)nn1 (stereo not drawn) | 2 | 3 | x | -6 | x | 3 | x | x
COc1ncc(-c2cc(C(C)=O)c3n(c2=O)CCC3)c(OC)n1 | 1 | 1 | x | -2 | x | -1 | x | x
CCCC(=O)NNC(=O)CCC(=O)Nc1ccccc1Cl | 6 | 10* | i | 2 | -5 | 0 | -4 | -2
C=CCN(C(=O)[C@@H](C)[C@@H](O)c1ccc(Cl)cc1)c1ccccc1 | -6 | 1 | x | -10 | x | 0 | x | x
CCOC(=O)c1c(C)n(-c2ccc(C)cc2)c2c(CC(C)=O)c(Br)c(OC)c(O)c12 | -2 | 10* | i | -8 | 1 | 7 | -5 | -3
CCCCCCCCN1C(=O)[C@@H](CC(=O)NCCCOC)C[C@@]2(C(=O)OC)C1=C[C@H](C1CCCC1)O[C@@H]2C | -2 | 1 | x | -7 | x | 5 | x | x
CC(=O)NC(CCS(C)(=O)=O)C(=O)Nc1cc(C)on1 (stereo not drawn) | 3 | 10* | i | -3 | -6 | 5 | -37 | 1
C[C@@]12C(=O)N(c3cccc(F)c3)C(=O)N1[C@@H]1c3ccccc3OC[C@@H]1[C@H]2c1ccccc1 | -1 | 10.0* | x | 3 | x | 6 | 4 | 4
C[C@@]12C(=O)N(c3cccc(Cl)c3)C(=O)N1[C@@H]1c3ccccc3OC[C@@H]1[C@H]2c1ccccc1 | -4 | 0 | x | 3 | x | 1 | x | x
O=C(OCc1ccccc1C(F)(F)F)c1cc([N+](=O)[O-])ccc1N1CCOCC1 | -2 | 10* | i | -1 | 1 | 3 | -1 | 2
CC(C)CC(=O)NC(=S)Nc1nc(-c2cccc3ccccc23)cs1 | -7 | 16* | i | -7 | -1 | 6 | -2 | -5
Cc1cccc(NC(=O)NCCCN2CCN(c3ccc(F)cc3)CC2)c1 | -3 | 3 | x | -5 | x | 2 | x | x
Cc1ccc(S(=O)(=O)N2CCCCC2C(=O)N2CCN(Cc3ccccc3)CC2)cc1 (stereo not drawn) | -5 | 12* | i | 0 | -6 | 8 | -3 | -1
Cc1ccc(C(=O)NNC(=O)C2CCN(C(=O)OC(C)(C)C)CC2)cc1 | 6 | -1 | i | 5 | -12 | -6 | x | x
